The source made the active and inactive calls.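 How the source made its calls: active means EC50 at or below 10 µM; inactive means EC50 above 10 µM.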
Assay: compound autofluorescence in calcium buffer – biochemical, fluorescence, no RTF in test wells, artefact control for cardiac thin filament activator project, dose response (AID 504697);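 further: emission near 535 nm under roughly 485 nm excitation as for IANBD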
Settings: artifact counterscreen

| SMILES | EC50 |
| --- | --- |
| C=CCN1C(=O)/C(=C/c2ccc(N3CCOCC3)o2)C(=O)NC1=S | 14 µM (inactive) |
| C/C(=N\N1CCCCC1c1cccnc1)c1c(O)n(C2CCCCC2)c(=S)[nH]c1=O (centres undefined) | 39.3 µM (inactive) |
| Cc1cc(Cl)nc(N)n1 | > 71.4 µM (inactive) |
| Cc1ccc(-n2c(O)c(/C=C/C=Nc3ccccc3)c(=O)[nH]c2=O)cc1 | 10.6 µM (inactive) |
| Cc1cc(N2CCCC2)ccc1C=C(C#N)C#N | 14.4 µM (inactive) |
| O=[N+]([O-])c1ccc(N2CCCC2)c2ncccc12 | 23.5 µM (inactive) |
| COc1ccc(OC)c(-n2c(O)c(C=NCCN3CCNCC3)c(=O)[nH]c2=S)c1 | > 71.5 µM (inactive) |
| CN1C(=O)/C(=C/c2ccc(N3CCCCCC3)o2)C(=O)NC1=S | 5 µM (active) |
| CC(=O)OCC[N+](C)(C)C | > 71.4 µM [compound-only fluorescence in RTF assay buffer with Ca2+ (no RTF in test wells)] (inactive) |
| CNS(=O)(=O)c1ccc(N=Cc2c(O)n(-c3ccccc3)c(=O)[nH]c2=O)cc1 | > 71.5 µM (inactive) |
| O=C(CN1CCN(c2ccccc2F)CC1)Nc1cccnc1Cl | > 71.5 µM (inactive) |
| O=c1[nH]c(=O)n(Cc2ccc(F)cc2)c(O)c1/C=N/Nc1ccccc1 | > 71.5 µM (inactive) |
| O=[N+]([O-])c1ccc(N2CCCCCC2)c2nonc12 | 1.17 µM (active) |
| CCC1(C)OC(c2ccccc2)=C/C(=C/C=C2C(=O)NC(=O)NC2=O)O1 (centres undefined) | 2.73 µM (active) |

From PubChem BioAssay AID504697 (The Scripps Research Institute Molecular Screening Center, 2011)
